Screens (PubChem)
EPAC1 agonist = agonists of human EPAC1 | 360,000 tested, 0.073% active | O95398 | Potency, µM (titrated, usually from 154 µM), for the others: top-dose activation, most hits filed as activators | EPAC1 agonist qHTS, biochemical assay; response scale: 100% = response to 6.5 mM cAMP; note: nearly all actives have a fitted effect of over 60% in size
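Nucleotide exchange assay: 100 nM EPAC1 with 250 nM Rap1B loaded with BODIPY-GDP and 50 uM GDP, room temperature. Fluorescence (480/540 nm) read every 5 min for 30 min; signal change normalized to 6.5 mM cAMP as full agonist.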
EPAC2 antag = EPAC2 (human) antagonism. Potency, µM (top dose mostly 114 µM), inactives show at the highest dose activity, negative = inhibition, most hits filed as inhibitors. EPAC2 GEF exchange of Rap1B-BODIPY-GDP, fluorescence. AID 720708. 360,000 tested, 0.18% active. Q8WZA2; note: % is set by controls: 0 for no effect and ±100 for the full control effect; nearly all actives have a fitted effect of over 45% in size
Target sequence (Q8WZA2 whole entry, looked up): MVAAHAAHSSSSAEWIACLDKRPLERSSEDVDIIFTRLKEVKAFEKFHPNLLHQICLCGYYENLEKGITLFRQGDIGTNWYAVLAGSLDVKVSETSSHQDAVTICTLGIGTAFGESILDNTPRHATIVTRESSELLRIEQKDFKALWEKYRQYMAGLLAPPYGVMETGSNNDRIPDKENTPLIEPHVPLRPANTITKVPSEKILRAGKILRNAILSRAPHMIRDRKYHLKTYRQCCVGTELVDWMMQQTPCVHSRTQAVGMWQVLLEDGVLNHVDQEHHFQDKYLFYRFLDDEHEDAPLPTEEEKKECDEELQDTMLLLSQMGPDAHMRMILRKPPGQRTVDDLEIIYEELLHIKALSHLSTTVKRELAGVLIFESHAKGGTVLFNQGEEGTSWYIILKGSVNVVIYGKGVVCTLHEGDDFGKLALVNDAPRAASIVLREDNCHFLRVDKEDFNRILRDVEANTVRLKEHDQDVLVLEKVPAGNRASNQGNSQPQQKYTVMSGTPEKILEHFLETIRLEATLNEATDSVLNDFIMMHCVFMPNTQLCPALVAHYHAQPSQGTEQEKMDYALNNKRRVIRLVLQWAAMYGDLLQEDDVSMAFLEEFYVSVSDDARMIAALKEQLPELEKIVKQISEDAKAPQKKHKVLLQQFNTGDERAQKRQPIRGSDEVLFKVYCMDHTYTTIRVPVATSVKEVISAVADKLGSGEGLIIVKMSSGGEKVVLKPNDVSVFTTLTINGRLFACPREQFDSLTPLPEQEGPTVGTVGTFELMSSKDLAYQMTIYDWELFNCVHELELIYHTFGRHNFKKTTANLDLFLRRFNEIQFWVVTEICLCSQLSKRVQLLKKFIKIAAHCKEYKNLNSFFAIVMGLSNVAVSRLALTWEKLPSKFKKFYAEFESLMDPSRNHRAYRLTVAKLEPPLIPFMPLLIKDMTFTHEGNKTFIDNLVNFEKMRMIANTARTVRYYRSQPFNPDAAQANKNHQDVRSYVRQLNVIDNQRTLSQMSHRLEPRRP
USP1-UAF1 inh = USP1/UAF1 (human) deubiquitinase inhibition; O94782; recombinant USP1/UAF1, Ub-Rhodamine cleavage fluorescence; Potency, µM (doses to about 57.1 µM), for the others: top-dose activity change, negative = inhibition, hits mostly inhibitors; 390,000 tested, 0.23% active; AID 743255; note: % is set by controls: 0 for no effect and ±100 for the full control effect; nearly all actives have a fitted effect of over 60% in size
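Step one: compound is pinned into 1nM USP1/UAF1 in HEPES pH 7.8 buffer with TCEP. Step two: 15 min room-temperature incubation. Step three: Ub-Rho (150nM final) starts cleavage, tracked by fluorescence over six one-minute reads.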
EPAC2 ag = EPAC2 (human) agonism | EPAC2 activation, biochemical qHTS; response scale: 100% = 6.5 mM cAMP response | Potency, µM (highest dose often 154 µM), inactives show top-dose activation, most hits filed as activators | 360,000 tested, 0.079% active; note: nearly all actives have a fitted effect of over 50% in size
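Readout is BODIPY fluorescence (480 nm excitation, 540 nm emission), which falls as labeled GDP is exchanged off Rap1B. EPAC2 at 100 nM acted on 250 nM RAP1B-BODIPY-GDP with 50 uM GDP present.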
EPAC1 antagonist = blocks human EPAC1 exchange factor | O95398 | EPAC1 GEF assay, Rap1b-BODIPY-GDP exchange fluorescence | 360,000 tested, 0.14% active | AID 720709 | Potency, µM (titrated, usually from 115 µM), inactives show top-dose activity change, negative = inhibition, actives largely listed as inhibitors;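 note: plate controls were vehicle for no effect and positive control for full effect; nearly all actives have a fitted effect of over 50% in size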
VDR inh = vitamin D3 receptor (human) inhibition | P11473 | VDR-SRC2-3 peptide fluorescence polarization, 2 h | Potency, µM, for the others: max response, negative = inhibition, hits mostly inhibitors | 400,000 tested, 0.93% active | AID 504847; note: % is set by controls: 0 for no effect and ±100 for the full control effect
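Two reagent solutions held at 4 deg C in the dark were dispensed, compounds pinned at 23 nl, and the mixture incubated 2 h at room temperature. Read-out: fluorescence polarization of VDR–SRC2-3 peptide binding.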
* marks the source's active call; other numbers are inactive results; ? = inconclusive; · = no result given; [ ] = remark or other dose. Sampled rows, rich in hits. Any-hit rate of the full collection: about 1.2%. Calls come from the whole dose curve; as a rule, active = well fitted curve in the direction sought with a large enough effect; inconclusive = small, poorly fitted or top-dose-only effect, or another doubt; inactive = no such curve, though single readings can be large; an effect the other way counts as inactive or inconclusive. Potency is the fitted concentration of half-maximal effect.

SMILES | EPAC1 agonist | EPAC2 antag | USP1-UAF1 inh | EPAC2 ag | EPAC1 antagonist | VDR inh
COc1ccc(C2=CC3=C(Br)C(=O)C(C)(O)C(=O)C3=CO2)cc1 (stereo unspecified) | 1% | ? | 35µM* | 7% | -15% | ?
COc1ccc(/C=C2\N=C(C)OC2=O)cc1OC | 1% | 6% | -24% | 6% | 1% | ?
Cc1ccc(SCC(=O)OCC(=O)N(C)CC(=O)Nc2ccc(F)cc2)cc1C | 126µM* | -10% | -20% | 4% | -26% | -14%
C[C@@H]1CC=C[C@@H]2[C@H]1C(=O)N(Cc1ccccc1)[C@H]2c1ccccc1Br | -16% | 25µM* | -11% | 8% | -25% | ?
CC(C)C(NS(=O)(=O)c1ccc2c(c1)OCCCO2)C(=O)O (stereo unspecified) | 2% | -5% | 1% | 9% | -19% | 45µM*
CCOC(=O)CSc1nc2cc(OC)c(OC)cc2cc1C#N | · | · | · | · | · | -6%
COc1cccc(-c2ccc3ncnc(N4CCOCC4)c3c2)c1 | · | · | · | · | · | -11%
CC[C@H](C)[C@H](NC(=O)[C@H](Cc1ccc(O)cc1)NC(=O)[C@@H]1CCCN1C(=O)[C@@H](N)CCCN=C(N)N)C(=O)N[C@@H](CC(C)C)C(=O)O | · | · | · | · | · | 2%
O=C1C(=O)c2c(ccc3ccccc23)-c2ccccc21 | 17% | -29% | 4µM* | 4% | -24% | ?
S=c1nc(-c2ccc(Cl)cc2)[nH][nH]1 | 5% | 4% | -23% | 15% | 11% | -29%
CC(=O)N(C(C)=O)N1C(=O)c2cccc3c(N4CCOCC4)ccc(c23)C1=O | 112µM* | 38% | -17% | -105% | ? | -18%
COc1ccc(-c2ccc(OC)c(C3C4C=CCCC4(C)C(=O)N3Cc3ccccc3)c2)cc1 (stereo unspecified) | · | · | · | · | · | 0%
N#C/C(=C\c1cccs1)C(=O)NCc1ccccc1 | -9% | 3% | -5% | -2% | -19% | 45µM*
N#C/C(=C/c1ccc(O)c(O)c1)c1nc2ccccc2[nH]1 | -125% | ? | -10% | 9% | 89µM* | 5%
COc1cc(N(C)C)ccc1C=c1c2ccccc2n2c1cc(-c1ccccc1)[n+]2C | -7% | -26% | ? | -3% | -22% | 79µM*
CCOC(=O)c1c(SCCN2CCCC2)n(-c2ccccc2)c(=S)n(-c2ccccc2)c1=O | 3% | -1% | -2% | 9% | 0% | 71µM*
O=C1NC(=S)S/C1=C\c1ccc2ccccc2c1 | -6% | ? | 3% | -4% | -14% | 6%
O=C(OCn1ncc(Br)c(Br)c1=O)c1ccc(F)cc1 | -10% | -11% | ? | -8% | ? | 25µM*
O=C1NC(=S)SC1=Cc1ccc(F)cc1 | -7% | -27% | -2% | -5% | -21% | -1%
O=C(NCc1ccccc1)c1nc(S(=O)(=O)Cc2ccccc2)ncc1Cl | -10% | -13% | -22% | 4% | -12% | ?
CC1(C)CC(=O)c2cc(-c3nc(-c4ccc(F)cc4)cs3)c(=O)[nH]c2C1 | · | · | -2% | · | · | 7%
Cc1cn2c(=O)cc(COC(=O)c3cccc(NC(=O)COc4ccccc4)c3)nc2s1 | · | · | -13% | · | · | 7%
O=S(=O)(Nc1ccc(Cl)cc1)c1ccc(N2CCOCC2)c(NC(=S)NC2CC2)c1 | 0% | -26% | -8% | -7% | -12% | 79µM*
COCCCN(Cc1ccco1)C(=O)c1cc2c(s1)-c1ccccc1OC2 | · | · | -22% | · | · | 9%
CN(C)c1ccc(-c2cncnc2Nc2ccc(F)cc2)cc1 | · | · | · | · | · | 45µM*
SMILES | EPAC1 agonist | EPAC2 antag | USP1-UAF1 inh | EPAC2 ag | EPAC1 antagonist | VDR inh
O=C1CCCCCN1Sc1ccccc1 | -6% | -1% | -26% | 2% | -6% | 13µM*
O=C1NC(=S)SC1=Cc1cc(Br)ccc1O | -12% | 79µM* | -18% | 10% | 56µM* | ?
CCN1C(=O)C(=CC=CN(C)c2ccccc2)SC1=S | ? | -3% | ? | 89µM* | 35% | ·
Cc1noc(C)c1C(=O)OCC(=O)Nc1c(F)cccc1F | -2% | 8% | -11% | 10% | 8% | 50µM*
Oc1cccc(CN2CCOCC2)c1O | -3% | 6% | -19% | -4% | ? | ?
COC(=O)CCC(=O)OC1(C)C(=O)C2=CN(C3CC3)C(c3ccc(OC)cc3)=CC2=C(Br)C1=O (stereo unspecified) | 1% | ? | 22µM* | 19% | -8% | ?
CN(C)S(=O)(=O)c1cccc(NC(=S)N/N=C/c2ccc(O)c(O)c2O)c1 | 0% | 3% | -25% | 3% | ? | 89µM*
COc1ccc(-c2c(C3C4C=CCCC4(C)C(=O)N3Cc3ccccc3)ccc3ccccc23)cc1 (stereo unspecified) | · | · | · | · | · | -6%
CN1CCN(NC(=O)c2ccc(F)cc2)CC1 | 7% | -2% | -3% | 11% | 6% | -9%
COc1cc(NC(=O)c2cc3ccccc3o2)c(OC)cc1Cl | 7% | 4% | -19% | 6% | -7% | 5%
CC[C@H](NC(=O)[C@H](CCC(=O)O)NC(=O)[C@H](CCC(=O)O)NC(=O)[C@H](CC(=O)O[S+](=O)([O-])c1cccc2c(NCCN)cccc12)NC(=O)[C@H](CCC(=O)O)NC(=O)[C@H](CC(=O)O)NC(C)=O)C(=O)ON[C@@H](C)C(=O)N[C@@H](CO)C(=O)N[C@@H](CCCCNC(=O)c1ccc(N=Nc2ccc(N(C)C)cc2)cc1)C(N)=O | · | · | · | · | · | 10%
COc1ccc(/C=C2\SC(c3ccc(C)cc3)=NC2=O)cc1OC | 4% | 7% | 16µM* | -20% | 15% | ?
O=C(CC1SC(=O)N(c2ccccc2)C1=O)Nc1ccccc1 (stereo unspecified) | 1% | 16% | -13% | 2% | 12% | 22µM*
CN1C(=O)[C@@](O)(c2cn(C)c3ccccc23)c2ccccc21 | 11% | -5% | · | 3% | 5% | ·
Cc1nc2ccccn2c1/C(O)=C1\C(=O)C(=O)N(CCN(C)C)C1c1ccco1 (stereo unspecified) | -2% | -5% | -20% | 3% | -4% | 21%
COc1ccc2c(c1)C(=O)[C@H](OC(=O)NS(=O)(=O)c1ccc(C)cc1)[C@@H](c1ccc(OC)c(Br)c1)O2 | · | · | · | · | · | 3%
Cc1ccc(NC(=S)Nc2cccc3cnccc23)c(C)c1 | 14% | 2% | -14% | 5% | -3% | -2%
CN1C2CC(OC(=O)C(CO)c3ccccc3)C[C@@H]1[C@H]1OC21 (stereo partly specified) | · | · | · | · | · | -3%
Nc1cccc2c1C(=O)N(C(=O)/C=C/c1cccc(F)c1)C2=O | -13% | -8% | -22% | 0% | -1% | 40µM*
O=C1O/C(=C/Br)CCC1c1cccc2ccccc12 (stereo unspecified) | · | · | · | · | · | 18µM*
O=C(Nc1ccccc1N1CCCC1)c1cccnc1 | 0% | 6% | -25% | 12% | -22% | 13%
O=C/C=C/c1c(-c2ccccc2)cc2oc3ccccc3cc1-2 | -6% | 2% | ? | 8% | ? | 35µM*
Cc1ccc2[nH]cc(/C=C/c3cc[n+](C)cc3)c2c1 | 100µM* | 65% | 28µM* | ? | 72% | -7%
